This is one part of the list. The true hit rate is not given.
Target: furin, P09958
Assay: furin cleavage Z-score vs untreated control; higher = more cleavage, active = 3.5 or more, inactive = 1 or less, 8 variable residues between constant flanks
Procedure, shortened: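 Furin-free reactions served as the baseline for the cleavage Z-score, which is the log read count lowess-adjusted and scaled by median absolute deviation. Counts came from released DNA, adapter-tagged by PCR and sequenced. Purified furin had cut 8-mer peptides fused to a cDNA oligonucleotide on magnetic beads during 7.5, 15 or 30 min at 1:10 enzyme:substrate.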
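Further: purified furin at 1:10 enzyme:substrate in 50 mM HEPES pH 7.5.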

Chain of furin, P09958 (P09958 whole entry): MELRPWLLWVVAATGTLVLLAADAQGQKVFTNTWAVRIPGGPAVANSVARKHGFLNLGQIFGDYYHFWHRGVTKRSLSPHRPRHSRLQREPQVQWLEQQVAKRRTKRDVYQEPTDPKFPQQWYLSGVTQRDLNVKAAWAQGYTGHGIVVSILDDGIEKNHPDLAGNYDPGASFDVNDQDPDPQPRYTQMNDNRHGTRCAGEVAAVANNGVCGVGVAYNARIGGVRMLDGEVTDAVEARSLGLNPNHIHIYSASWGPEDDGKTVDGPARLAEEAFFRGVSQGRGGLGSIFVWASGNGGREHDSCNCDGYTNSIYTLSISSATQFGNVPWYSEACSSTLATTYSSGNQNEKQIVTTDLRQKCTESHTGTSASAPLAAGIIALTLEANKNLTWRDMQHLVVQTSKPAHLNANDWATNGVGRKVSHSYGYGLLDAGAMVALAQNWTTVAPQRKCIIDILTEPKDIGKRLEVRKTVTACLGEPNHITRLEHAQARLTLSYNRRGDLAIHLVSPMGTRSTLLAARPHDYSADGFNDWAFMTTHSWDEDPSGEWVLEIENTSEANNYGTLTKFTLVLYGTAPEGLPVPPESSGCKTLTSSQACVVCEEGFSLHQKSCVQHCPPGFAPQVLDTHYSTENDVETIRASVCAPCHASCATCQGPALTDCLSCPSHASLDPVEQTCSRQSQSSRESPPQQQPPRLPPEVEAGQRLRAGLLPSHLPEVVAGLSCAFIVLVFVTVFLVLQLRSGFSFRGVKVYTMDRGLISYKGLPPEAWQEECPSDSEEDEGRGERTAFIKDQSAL

Sequence	furin cleavage Z-score (7.5 min)	furin cleavage Z-score (15 min)	furin cleavage Z-score (30 min)
CAEPSRLVREAGNASASA [FS-1452]	3.98 (active)	5.86 (active)	4.45 (active)
CADREVLYREAGNASASA [HC1009]	1.17	0.738 (inactive)	0.787 (inactive)
CARCRRLVREAGNASASA [FS-3185]	8.42 (active)	9.96 (active)	8.44 (active)
CARCRRQFQEAGNASASA [FS-1887]	0.189 (inactive)	1.16	1.9
CARQCRSSQGAGNASASA [FS-2288]	1.61	0.149 (inactive)	1.21
CARPKRYNSGAGNASASA [FS-2437]	0.95 (inactive)	0.51 (inactive)	1.14
CARWKRDSSGAGNASASA [FS-3176]	10.7 (active)	12 (active)	10.2 (active)
CARLVRESSGAGNASASA [FS-2999]	-0.00522 (inactive)	1.39	1.91
CARIKRDSQGAGNASASA [FS-2338]	12.5 (active)	13.5 (active)	10.5 (active)
CARDSRSSGGAGNASASA [FS-2906]	-0.675 (inactive)	-1.21 (inactive)	-0.52 (inactive)
CAKPGIYRFVAGNASASA [HC908]	1.16	-1.32 (inactive)	2.33
CAGVVCAAILAGNASASA [HC1108]	0.833 (inactive)	1.01	1.2
CAVIDCNTCVAGNASASA [HC886]	-1.17 (inactive)	-0.722 (inactive)	-1.34 (inactive)
CAGPDQRPYCAGNASASA [HC400]	0.515 (inactive)	0.00682 (inactive)	0.075 (inactive)
CAPGRRRRRTAGNASASA [FS-1381]	7.92 (active)	8.84 (active)	6.67 (active)
CAVPQRHRRTAGNASASA [FS-1432]	10.8 (active)	9.86 (active)	9.48 (active)
CAVATDALMTAGNASASA [HC878]	-0.06 (inactive)	-0.775 (inactive)	0.231 (inactive)
CAVGRRYRRTAGNASASA [FS-387]	11.6 (active)	9.35 (active)	8.06 (active)
CARGRREARRAGNASASA [FS-2936]	6.61 (active)	7.38 (active)	6.43 (active)
CAQPRRHRRPAGNASASA [FS-1250]	0.282 (inactive)	1.35	0.113 (inactive)
CASWDQMWKCAGNASASA [HC962]	1.5	-0.918 (inactive)	-0.53 (inactive)

Sequence	furin cleavage Z-score (7.5 min)	furin cleavage Z-score (15 min)	furin cleavage Z-score (30 min)
CAAAEEQKLPAGNASASA [HC1378]	-1.36 (inactive)	-0.838 (inactive)	-1.05 (inactive)
CAWMNRLIAFAGNASASA [HC1118]	0.154 (inactive)	0.647 (inactive)	1.16
CAHVPCHRPSAGNASASA [HC2315]	1.79	0.404 (inactive)	0.971 (inactive)
CAMNECSQHLAGNASASA [HC1701]	-0.476 (inactive)	0.465 (inactive)	1.3
CAEGVVCCSMAGNASASA [HC2136]	0.615 (inactive)	1.53	-0.0256 (inactive)
CAEVLYREFDAGNASASA [HC1010]	-0.000681 (inactive)	-0.163 (inactive)	-0.163 (inactive)
CARGRRRRRTAGNASASA [FS-1399]	6.1 (active)	5.39 (active)	6 (active)
CARGRRKKKCAGNASASA [FS-1398]	0.559 (inactive)	2.05	2.1
CAPVVPQSFQAGNASASA [HC769]	0.521 (inactive)	-0.599 (inactive)	-1.31 (inactive)
CARQKRNKIPAGNASASA [FS-2290]	0.00727 (inactive)	-0.821 (inactive)	0.672 (inactive)
CARVKRRADPAGNASASA [FS-2197]	8.92 (active)	9.27 (active)	8.27 (active)
CAEVPCHRQSAGNASASA [HC2402]	0.566 (inactive)	0.909 (inactive)	1.17
CARQKRREERAGNASASA [FS-1865]	-0.0741 (inactive)	1.57	0.905 (inactive)
CARVKRYRQSAGNASASA [FS-2243]	3.13	4.29 (active)	5.21 (active)
CARVPRDWDPAGNASASA [FS-1940]	-0.333 (inactive)	-0.446 (inactive)	1.11
CARVKRVSHSAGNASASA [FS-2619]	-0.25 (inactive)	0.383 (inactive)	1.16
CARQKRRAKPAGNASASA [FS-1864]	5.33 (active)	6.71 (active)	6.66 (active)
CARVKRRLLMAGNASASA [FS-2318]	1.78	2.84	5.21 (active)
CARVKRPQLMAGNASASA [FS-2532]	1.35	-0.179 (inactive)	-0.384 (inactive)
CAVMCCSMSYAGNASASA [HC2006]	0.223 (inactive)	0.521 (inactive)	0.261 (inactive)
CAVVCCPMSYAGNASASA [HC120]	-0.00854 (inactive)	1.19	0.154 (inactive)

— the supplement of paper PMC3545927
